Experimental findings from PMC10726135, “HNF4α isoforms regulate the circadian balance between carbohydrate and lipid metabolism in the liver” are described below.

In all, about 18,000 sequences were measured (“log2 normalized intensity”: median about 0.39, highest 2% from about 6.6 on). The list comes from a sample in which the highest values are over-represented; it also holds similar and randomly drawn sequences.

In the experiment the target is T1, HNF4alpha2 (COS-7 nuclear extract) (Homo sapiens, UniProt P41235 1-474).
T1 sequence: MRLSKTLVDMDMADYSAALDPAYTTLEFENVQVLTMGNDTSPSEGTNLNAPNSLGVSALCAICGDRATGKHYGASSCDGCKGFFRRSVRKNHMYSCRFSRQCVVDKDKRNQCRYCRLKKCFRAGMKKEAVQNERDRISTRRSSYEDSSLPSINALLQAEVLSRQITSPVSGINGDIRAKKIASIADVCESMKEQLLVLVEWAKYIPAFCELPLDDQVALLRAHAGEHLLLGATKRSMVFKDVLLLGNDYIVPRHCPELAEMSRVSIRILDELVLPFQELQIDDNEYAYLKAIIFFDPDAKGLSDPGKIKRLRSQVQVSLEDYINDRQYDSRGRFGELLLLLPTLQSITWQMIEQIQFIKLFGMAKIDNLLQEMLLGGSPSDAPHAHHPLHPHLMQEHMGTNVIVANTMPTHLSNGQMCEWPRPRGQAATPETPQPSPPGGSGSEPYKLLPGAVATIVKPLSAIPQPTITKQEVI
Nature of the experiment: protein-binding microarray; COS-7 nuclear extract on double-stranded Agilent 4x180k PBM; binding buffer, salt, pH and temperature not given in the material; high values mean tight binding. Particulars: chain copies: 2; label: 3' end of strand 1 on the slide; dsDNA, one strand shown. The procedure, abridged: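 COS-7 cells were transiently transfected by CaPO4 with an expression vector for a human HNF4α isoform, and nuclear extracts were prepared from them. The extracts were applied to a custom Agilent SurePrint G3 4x180k array of double-stranded ~60-nt oligonucleotides, with ~44,000 test sequences spotted in quadruplicate. An Agilent G2565CA scanner imaged bound HNF4α at 2-µm resolution. Binding signal is the background-corrected, normalized gProcessedSignal from Agilent software.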
For “GGGGTCAAAGTCCCCTGAGCTTGAGTCCATGCCTAGGGAGATTAGAGTATCGGTCGA”, the binding signal was 5.36 log2 normalized intensity.

Consider “CTTTGCCCCCAGCCTCTCACAGTAGCCCAGGCCTAGGGAGATTAGAGTATCGGTCGA”, for which the binding signal stood at 4.6 log2 normalized intensity. Consider “AATGACCTTTGTCCAGCTGTGCCGAGCCTGGCCTAGGGAGATTAGAGTATCGGTCGA”, for which the binding signal was found to be 4.02 log2 normalized intensity.

Take “CTCCTCTCCAGCCCATCCTAAGCCCCAGGGGCCTAGGGAGATTAGAGTATCGGTCGA”: the binding signal was 1.15 log2 normalized intensity. For “AAGGCTGTCACACTGGCCTTTGCCCTCGCTGCCTAGGGAGATTAGAGTATCGGTCGA”, the binding signal is 4.98 log2 normalized intensity. To “ACCAGGGGGCAGAGTGAGCAGCACTTTTGGGCCTAGGGAGATTAGAGTATCGGTCGA” belongs -0.845 log2 normalized intensity. For “TCCTAGACCTTTGACCTTTATACCTGTACGGCCTAGGGAGATTAGAGTATCGGTCGA” the value was 5.75 log2 normalized intensity; for “CTTCAAAGGTCGTGTGCTTATCACATCTATGCCTAGGGAGATTAGAGTATCGGTCGA”, 1.12 log2 normalized intensity; for “TCCCTCATTAGTAACTCCAGAGATAAGATAGCCTAGGGAGATTAGAGTATCGGTCGA”, 0.0683 log2 normalized intensity.

On to “CTTTGACCCTGTTTTGTAAACTCCCTTTGAGCCTAGGGAGATTAGAGTATCGGTCGA”, for which the binding signal amounted to 1.78 log2 normalized intensity. Take “GCCACCCATCAGTGGACTTTGACCTTGTTTGCCTAGGGAGATTAGAGTATCGGTCGA”: the binding signal turned out to be 10.6 log2 normalized intensity. “TTACCCTGCAGTGTGACCTTTGCCTTCTTGGCCTAGGGAGATTAGAGTATCGGTCGA”: the binding signal was found to be 7.49 log2 normalized intensity.

Consider “ATGCCAGATGACCTTTGCCCTTGACTTTTTGCCTAGGGAGATTAGAGTATCGGTCGA”, for which the binding signal was determined as 8.55 log2 normalized intensity. For “ACTGCTTACCCTGCAGTGTGACCTTTGCCTGCCTAGGGAGATTAGAGTATCGGTCGA”, the binding signal stood at 7.83 log2 normalized intensity. To “CAATGACCTTTGACCCTTCTCTGGGAGAAAGCCTAGGGAGATTAGAGTATCGGTCGA” belongs 8.21 log2 normalized intensity.

For “CTTACTCTCTCCCTCCTCCTTTTTTTCCCCGCCTAGGGAGATTAGAGTATCGGTCGA”, the binding signal is 2.98 log2 normalized intensity. To “TTAGCTTCCTCCCTTGGAATGTGACCTTAGGCCTAGGGAGATTAGAGTATCGGTCGA” belongs 4.12 log2 normalized intensity; to “ACTGCTCCAGTGGACATTGGCCCTTTGACCGCCTAGGGAGATTAGAGTATCGGTCGA”, 5.99 log2 normalized intensity; to “GTGAGGTCACAGTATTCATTCCCCTAGTATGCCTAGGGAGATTAGAGTATCGGTCGA”, 2.55 log2 normalized intensity. To “CCCAGGTCACCCACAACCTACCCTTTGCCCGCCTAGGGAGATTAGAGTATCGGTCGA” belongs 3.99 log2 normalized intensity; to “GGGCTGGAACACAAAGAAAGCCAAAGTTCAGCCTAGGGAGATTAGAGTATCGGTCGA”, 2.41 log2 normalized intensity; to “AACACTTACACCTGGGTGCTCCCTCCCCCTGCCTAGGGAGATTAGAGTATCGGTCGA”, 4.36 log2 normalized intensity. As for “ATATTCACTATCTGATCCTTTACAGAGATAGCCTAGGGAGATTAGAGTATCGGTCGA”, the binding signal amounted to -0.305 log2 normalized intensity. For “CTAAGCAGGCACATTCCAGGACCTTTGCTCGCCTAGGGAGATTAGAGTATCGGTCGA” the value was 4.08 log2 normalized intensity; for “CAGTTTGAAATTAGGCAATATGAGTAGAGCGCCTAGGGAGATTAGAGTATCGGTCGA”, -0.693 log2 normalized intensity; for “CTATTAGGTCTTTGAAGTTGTCTTATCACCGCCTAGGGAGATTAGAGTATCGGTCGA”, 1.34 log2 normalized intensity. As for “TCTTAACATCAGAAGTTGGACTTTGTACATGCCTAGGGAGATTAGAGTATCGGTCGA”, the binding signal was found to be 9.62 log2 normalized intensity. To “CTTGGCTGTGTCCCTTGACCAAAGGTCACTGCCTAGGGAGATTAGAGTATCGGTCGA” belongs 6.77 log2 normalized intensity.

Turning to “GTCAGTTGATAAACAGATAACTGGGGGCAAGCCTAGGGAGATTAGAGTATCGGTCGA”, the binding signal stood at 0.764 log2 normalized intensity. To “ACAGTAGACTTTTTTTTTCTTAATTGCCCTGCCTAGGGAGATTAGAGTATCGGTCGA” belongs 2.84 log2 normalized intensity; to “TTCAATTTTTTTGTTGTTATCCATTTAAAAGCCTAGGGAGATTAGAGTATCGGTCGA”, 1.04 log2 normalized intensity; to “TGTCATCTAGACCTGGACTTGAAGCCAGACGCCTAGGGAGATTAGAGTATCGGTCGA”, -0.168 log2 normalized intensity. Turning to “CAGTACTGAAACATGCCTATGACCGAGGGTGCCTAGGGAGATTAGAGTATCGGTCGA”, the binding signal worked out at 0.809 log2 normalized intensity. In the case of “GAACTTTGACTTATTTAGTAGTGGCAAGAGGCCTAGGGAGATTAGAGTATCGGTCGA”, the binding signal was 2.7 log2 normalized intensity. To “TCTCTGGCTTGATCCCTGAACTTTGCTCCCGCCTAGGGAGATTAGAGTATCGGTCGA” belongs 7.97 log2 normalized intensity; to “GGAGAAGTTTTATGGCAGGGTCGGAATGTCGCCTAGGGAGATTAGAGTATCGGTCGA”, 1.55 log2 normalized intensity; to “ACAGCCTTTTGAGTTTCTACCATAGACCCTGCCTAGGGAGATTAGAGTATCGGTCGA”, 1.05 log2 normalized intensity.

For the sequence “GAGAGAATGACCCTTGCTTGACCCATTATGGCCTAGGGAGATTAGAGTATCGGTCGA”, the binding signal stood at 2.36 log2 normalized intensity.

Take “GACAGCTGGGCCCTGCCTGACCTGCCCTTTGCCTAGGGAGATTAGAGTATCGGTCGA”: the binding signal worked out at 4.42 log2 normalized intensity. In the case of “CCCGGCAGATCAGGGTCAGGCTGTGGTACGGCCTAGGGAGATTAGAGTATCGGTCGA”, the binding signal was 0.662 log2 normalized intensity. On to “CAGGCTGTTTTCCTATAGATTTGTTAAATCGCCTAGGGAGATTAGAGTATCGGTCGA”, for which the binding signal stood at 1.13 log2 normalized intensity.

Regarding “TCTGTTTGATTCCATGCTGATAATGGAATTGCCTAGGGAGATTAGAGTATCGGTCGA”, the binding signal stood at 0.756 log2 normalized intensity.
